Reference: PubChem BioAssay (NCI)
The panel holds about 83,000 compounds, 20% with a hit somewhere; the sample as a whole holds those more often.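 Testing used 96-well plates and a 48-hour single-concentration exposure. Example: -40 means 40% of the starting cells died.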 Calls of active or inactive are those of the source. Rule for the calls: active = growth percent below 10; inactive = the rest.

Experiments:
Test in all cases: NCI-60 one-dose screen, 48 h (100 = growth as untreated, 0 = no growth, -100 = all killed)
NCI-H23 lung = conditions: 10 µM unless noted
NCI-H460 lung = conditions: 10 µM unless noted
K-562 leukemia = conditions: 10 µM unless noted
RXF 393 renal = conditions: 10 µM unless noted
SF-295 CNS = conditions: 10 µM unless noted
M14 melanoma = conditions: 10 µM unless noted
U251 CNS = conditions: 10 µM unless noted
SK-MEL-5 melanoma = conditions: 10 µM unless noted
UO-31 renal = conditions: 10 µM unless noted
A498 renal = conditions: 10 µM unless noted
HL-60(TB) leukemia = conditions: 10 µM unless noted
CCRF-CEM leukemia = conditions: 10 µM unless noted
HS 578T breast = conditions: 10 µM unless noted
T-47D breast = conditions: 10 µM unless noted
BT-549 breast = conditions: 10 µM
HCT-116 colon = conditions: 10 µM unless noted
HCC-2998 colon = conditions: 10 µM unless noted
HT29 colon = conditions: 10 µM unless noted
CAKI-1 renal = conditions: 10 µM unless noted
RPMI-8226 leukemia = conditions: 10 µM unless noted

Compound	growth (NCI-H23 lung)	growth (NCI-H460 lung)	growth (K-562 leukemia)	growth (RXF 393 renal)	growth (SF-295 CNS)	growth (M14 melanoma)	growth (U251 CNS)	growth (SK-MEL-5 melanoma)	growth (UO-31 renal)	growth (A498 renal)	growth (HL-60(TB) leukemia)	growth (CCRF-CEM leukemia)	growth (HS 578T breast)	growth (T-47D breast)	growth (BT-549 breast)	growth (HCT-116 colon)	growth (HCC-2998 colon)	growth (HT29 colon)	growth (CAKI-1 renal)	growth (RPMI-8226 leukemia)
ClCCN(CCCl)c1ccc(/C=C\c2ccnc3ccccc23)cc1	61.6% (inactive)	56.3% (inactive)	60.9% (inactive)	99% (inactive)	69.4% (inactive)	85.5% (inactive)	76.4% (inactive)	71.2% (inactive)	70.8% (inactive)	68.2% (inactive)	46.8% (inactive)	71% (inactive)	89.9% (inactive)	63.1% (inactive)	70.5% (inactive)	52.2% (inactive)	91.6% (inactive)	–	–	–
CC1(C)CC(=O)CC(C)(C)N1N=O	102% (inactive)	114% (inactive)	111% (inactive)	136% (inactive)	111% (inactive)	102% (inactive)	118% (inactive)	111% (inactive)	91.5% (inactive)	106% (inactive)	77.4% (inactive)	–	–	97.3% (inactive)	–	96.3% (inactive)	97.9% (inactive)	99.4% (inactive)	99.9% (inactive)	–
[Cl][Hg][n]1cnc2c(Cl)c(Cl)c(Cl)cc21	101% (inactive)	98.1% (inactive)	96.5% (inactive)	140% (inactive)	96.1% (inactive)	94.5% (inactive)	78.2% (inactive)	102% (inactive)	86.4% (inactive)	104% (inactive)	99.9% (inactive)	102% (inactive)	79.5% (inactive)	72.2% (inactive)	112% (inactive)	103% (inactive)	107% (inactive)	81.2% (inactive)	103% (inactive)	98.9% (inactive)
C1CNC2CCCC2C1 (stereo not drawn)	108% (inactive)	108% (inactive)	112% (inactive)	93.1% (inactive)	104% (inactive)	107% (inactive)	105% (inactive)	96.7% (inactive)	82.5% (inactive)	107% (inactive)	117% (inactive)	106% (inactive)	111% (inactive)	108% (inactive)	102% (inactive)	108% (inactive)	107% (inactive)	102% (inactive)	103% (inactive)	101% (inactive)
C=CCC1(CC)C(=O)NC(=S)NC1=O	100% (inactive)	111% (inactive)	95.5% (inactive)	110% (inactive)	108% (inactive)	115% (inactive)	101% (inactive)	95.7% (inactive)	83.7% (inactive)	110% (inactive)	75.4% (inactive)	100% (inactive)	102% (inactive)	100% (inactive)	106% (inactive)	108% (inactive)	96.5% (inactive)	98% (inactive)	96.8% (inactive)	103% (inactive)
C#CC1(O)CCC2(C)C(CCC3C4CCC(=O)C4(C)CCC32)C1 (stereo not drawn)	97.3% (inactive)	102% (inactive)	92.6% (inactive)	110% (inactive)	94.1% (inactive)	102% (inactive)	93.9% (inactive)	96.2% (inactive)	86.8% (inactive)	98.2% (inactive)	93.5% (inactive)	91.2% (inactive)	94.3% (inactive)	96.1% (inactive)	–	92.3% (inactive)	106% (inactive)	86.9% (inactive)	–	83.7% (inactive)
O=S(=O)(O)c1ccc(-c2ccc([As](=O)(O)O)cc2)cc1	105% (inactive)	–	101% (inactive)	117% (inactive)	101% (inactive)	100% (inactive)	95.6% (inactive)	110% (inactive)	89.1% (inactive)	–	102% (inactive)	99.7% (inactive)	110% (inactive)	89.5% (inactive)	106% (inactive)	108% (inactive)	105% (inactive)	99.1% (inactive)	–	102% (inactive)
O=[N+]([O-])c1cc([N+](=O)[O-])c(Cl)c(Cl)c1Cl	43% (inactive)	–	13% (inactive)	-86.2% (active)	98.5% (inactive)	-8.63% (active)	-79.4% (active)	–	-63.2% (active)	–	19.5% (inactive)	-22.3% (active)	–	-27.9% (active)	49.8% (inactive)	-53.9% (active)	78.8% (inactive)	-85.5% (active)	–	12.8% (inactive)
CN(Cc1cccnc1)N=O	96.3% (inactive)	103% (inactive)	104% (inactive)	104% (inactive)	102% (inactive)	97.4% (inactive)	97.1% (inactive)	103% (inactive)	84.7% (inactive)	104% (inactive)	97.6% (inactive)	100% (inactive)	89% (inactive)	90.7% (inactive)	–	93.1% (inactive)	112% (inactive)	102% (inactive)	–	102% (inactive)
Nc1cccc2c1Oc1ccccc1O2	105% (inactive)	190% (inactive)	96.4% (inactive)	145% (inactive)	119% (inactive)	108% (inactive)	99.6% (inactive)	86% (inactive)	201% (inactive)	118% (inactive)	107% (inactive)	87.7% (inactive)	112% (inactive)	115% (inactive)	104% (inactive)	93.3% (inactive)	109% (inactive)	119% (inactive)	88% (inactive)	95.9% (inactive)
CC1(C)N=C(N)N=C(N)N1c1ccc(CCCCc2ccc(S(=O)(=O)F)cc2)cc1	39.4% (inactive)	12.3% (inactive)	19.7% (inactive)	43.2% (inactive)	7.77% (active)	–	16.7% (inactive)	19.3% (inactive)	104% (inactive)	42.3% (inactive)	21.2% (inactive)	23.4% (inactive)	–	16.6% (inactive)	48.7% (inactive)	12.6% (inactive)	45.3% (inactive)	8.88% (active)	40.8% (inactive)	15.4% (inactive)
CCC(CC)(c1ccccc1)C(OC(N)=O)c1ccccc1 (stereo not drawn)	79.9% (inactive)	90.1% (inactive)	66% (inactive)	–	71.9% (inactive)	83.6% (inactive)	82.1% (inactive)	89.5% (inactive)	71.4% (inactive)	79.2% (inactive)	96.1% (inactive)	88.9% (inactive)	88.2% (inactive)	82.2% (inactive)	110% (inactive)	62.4% (inactive)	–	87.7% (inactive)	60.7% (inactive)	79.7% (inactive)
CC(=O)[O][Hg][c]1ccccc1	-84.5% (active)	-52.1% (active)	-21% (active)	-92% (active)	13.6% (inactive)	-90% (active)	–	-87.6% (active)	-94.2% (active)	-46.6% (active)	-27.5% (active)	0.0979% (active)	16.4% (inactive)	-42.1% (active)	-96.7% (active)	-88% (active)	-96.5% (active)	-47.9% (active)	-69.7% (active)	10.1% (inactive)
CC12CCC(=O)C=C1C(O)CC1C2CCC2(C)C(O)CCC12 (stereo not drawn)	100% (inactive)	102% (inactive)	105% (inactive)	113% (inactive)	105% (inactive)	105% (inactive)	97.3% (inactive)	98.6% (inactive)	87.1% (inactive)	89.6% (inactive)	101% (inactive)	103% (inactive)	104% (inactive)	112% (inactive)	117% (inactive)	99% (inactive)	101% (inactive)	108% (inactive)	102% (inactive)	108% (inactive)
CCC1([N+](=O)[O-])COP(=O)(NCc2cccnc2)OC1 (stereo not drawn)	115% (inactive)	104% (inactive)	106% (inactive)	106% (inactive)	104% (inactive)	109% (inactive)	107% (inactive)	107% (inactive)	91.1% (inactive)	94.3% (inactive)	107% (inactive)	101% (inactive)	107% (inactive)	–	114% (inactive)	103% (inactive)	115% (inactive)	116% (inactive)	103% (inactive)	104% (inactive)
CCC(/C=C(C)/C=C/C(=O)c1c(O)c(-c2ccc(O)cc2)c[nH]c1=O)CO (stereo not drawn)	98.4% (inactive)	93.4% (inactive)	7.07% (active)	104% (inactive)	81.1% (inactive)	104% (inactive)	67.6% (inactive)	99.9% (inactive)	67.9% (inactive)	70.9% (inactive)	4.76% (active)	7.28% (active)	83.8% (inactive)	92.6% (inactive)	78.8% (inactive)	80.1% (inactive)	106% (inactive)	107% (inactive)	81.8% (inactive)	–
CCOc1ccc(C(O)CN(C)Cc2ccccc2)cc1Cl (stereo not drawn)	91.3% (inactive)	102% (inactive)	92.5% (inactive)	90.5% (inactive)	96.1% (inactive)	96% (inactive)	97.4% (inactive)	93.2% (inactive)	85.5% (inactive)	90.5% (inactive)	103% (inactive)	108% (inactive)	101% (inactive)	97.1% (inactive)	106% (inactive)	101% (inactive)	102% (inactive)	98% (inactive)	93.3% (inactive)	104% (inactive)
CC12CCC3C(CC=C4CC(O)CCC43C)C1C/C(=C\N1CCOCC1)C2=O (stereo not drawn)	111% (inactive)	108% (inactive)	108% (inactive)	110% (inactive)	113% (inactive)	112% (inactive)	100% (inactive)	99.1% (inactive)	79.2% (inactive)	–	129% (inactive)	94.3% (inactive)	114% (inactive)	96% (inactive)	93.1% (inactive)	101% (inactive)	114% (inactive)	105% (inactive)	91% (inactive)	102% (inactive)
